IL1B secr inh: inhibitors of inflammasome signaling (IL-1 beta secretion); THP-1 LPS/ATP IL-1B secretion, AlphaLISA, 16 h; hits give low values; activity change, % at 57.5 µM; AID 743279; actives 4.7% (n = 360,000); in the data active = activity change below about -50%; inconclusive = mostly about -30% to -49%
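Secreted IL-1B measured by AlphaLISA bead assay after 16 h compound exposure of THP-1 cells; compounds (final up to 57.5 uM) added 1 h before LPS (250 ng/mL) and ATP (1.25 mM) stimulation; lower signal means less secretion.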
CtBP-E1A blk: CtBP/E1A binding inhibition | AlphaScreen GST-E1A/His-CtBP binding, 1536-well; hits give low values | activity change, % (test concentration not listed) | actives 0.49% (n = 340,000); in the data active = activity change below about -65%; inconclusive = mostly about -30% to -63%
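Homogeneous bead-based format: GST-tagged E1A captured on glutathione donor beads, His-tagged CtBP on nickel acceptor beads; compounds precede bead addition by 2 h at 37 °C.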
TDP1 cell CPT: growth inhibition of DT40 Tdp1-/-;hTDP1 cells with camptothecin (screen for TDP1 inhibitors); actives 12% (n = 420,000); chicken DT40 Tdp1-/-;hTDP1 cells + 20 nM CPT, ATP luminescence, 48 h; Potency, µM (series often up to 46.2 µM), usual class: inhibitors; AID 686979; note: nearly all actives have a fitted effect of over 55% in size
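Chicken DT40 Tdp1-/- cells stably complemented with human TDP1 were seeded at 400 cells/well in medium containing 20 nM camptothecin, exposed to pin-transferred compounds, and grown at 37 °C for at least 48 hr. Viability was read as ATP luminescence.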
Six1-Eya2 inh: inhibitors of human Six1/Eya2 interaction. activity change, % (test concentration not listed). AlphaScreen GST-Six1/His-Eya2 binding, biochemical; hits give low values. actives 0.56% (n = 360,000). Q15475+O00167; in the data active = activity change below about -65%; inconclusive = mostly about -30% to -63%
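GST-Six1 + His-Eya2 (5X stock: 250/500 nM); Tris pH 8.0, 300 mM NaCl, 0.05% BSA, 0.02% Tween 20; GSH donor/Ni acceptor beads; 1 h 37 °C dark; AlphaScreen readout.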
DT40 TDP1 no CPT: qHTS for Inhibitors of human tyrosyl-DNA phosphodiesterase 1 (TDP1): qHTS in cells in absence of CPT | actives 15% (n = 420,000) | DT40 Tdp1-/- hTDP1 cells, no CPT, ATP luminescence, 48 h | Potency, µM (highest dose often 46.2 µM), hits mostly inhibitors; note: nearly all actives have a fitted effect of over 55% in size
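Chicken DT40 Tdp1-/- cells complemented with human TDP1, screened without camptothecin (DMSO vehicle only), 400 cells/well. Compounds pin-transferred, cells incubated at 37 °C for at least 48 hr. Growth read as ATP-dependent luminescence (CellTiter-Glo, 30 min at RT).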
TDP1 block: inhibitors of human tyrosyl-DNA phosphodiesterase TDP1; recombinant TDP1, AlphaScreen DNA substrate cleavage; Q9NUW8; actives 0.28% (n = 350,000); Potency, µM (series often up to 130 µM), usual class: inhibitors; note: nearly all actives have a fitted effect of over 40% in size
Target sequence (Q9NUW8 whole entry, looked up): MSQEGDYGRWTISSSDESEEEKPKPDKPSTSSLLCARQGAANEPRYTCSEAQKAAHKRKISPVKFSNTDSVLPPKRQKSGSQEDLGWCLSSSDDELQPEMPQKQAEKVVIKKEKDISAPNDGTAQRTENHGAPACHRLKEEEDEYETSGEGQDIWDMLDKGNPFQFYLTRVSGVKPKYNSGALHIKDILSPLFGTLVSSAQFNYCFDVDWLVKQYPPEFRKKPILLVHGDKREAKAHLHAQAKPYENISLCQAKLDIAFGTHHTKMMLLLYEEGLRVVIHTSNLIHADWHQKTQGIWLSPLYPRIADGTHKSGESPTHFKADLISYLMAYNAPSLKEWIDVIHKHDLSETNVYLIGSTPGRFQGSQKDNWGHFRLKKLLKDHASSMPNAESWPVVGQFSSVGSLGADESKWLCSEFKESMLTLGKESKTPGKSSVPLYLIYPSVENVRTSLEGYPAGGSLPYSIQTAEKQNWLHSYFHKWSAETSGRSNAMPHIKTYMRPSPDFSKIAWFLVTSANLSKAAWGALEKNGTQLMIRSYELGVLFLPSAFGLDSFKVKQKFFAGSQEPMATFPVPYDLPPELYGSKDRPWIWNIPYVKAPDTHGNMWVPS
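Here, a 5' biotin and 3' phosphotyrosine-FITC DNA oligonucleotide reports Tdp1 activity: intact substrate bridges AlphaScreen beads, while cleavage leaves a 3' phosphate and drops signal. All incubations at room temperature.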
Of the large screens only hits and unclear results are named; the others gave an inactive call. A selection: hits, their analogues and other compounds. The true share with any hit is near 18%. Unless noted, calls come from the whole dose curve; as a rule, active = well fitted curve in the direction sought with a large enough effect; inconclusive = small, poorly fitted or top-dose-only effect, or another doubt; inactive = no such curve, though single readings can be large; an effect the other way counts as inactive or inconclusive.

Cc1ccc2nc(-c3ccc(O)c(O)c3)cn2c1	TDP1 cell CPT inconclusive, DT40 TDP1 no CPT 20.6µM (no result: TDP1 block)
CN1CCN(c2ccc(NC(=O)c3ccc(-c4cccc([N+](=O)[O-])c4)o3)cc2)CC1	IL1B secr inh -55, Six1-Eya2 inh inconclusive, DT40 TDP1 no CPT inconclusive
Cc1ccc(S(=O)(=O)N2CCN(S(=O)(=O)c3ccccc3)C2c2ccc(N(C)C)cc2)cc1 (stereo not drawn)	TDP1 cell CPT 16µM, DT40 TDP1 no CPT inconclusive
N=C1N(c2ccccc2)C(=S)C(=Nc2ccccc2)N1c1ccccc1	TDP1 cell CPT 18µM, DT40 TDP1 no CPT 13µM (no result: TDP1 block)
CCn1nnc2cc(C(=O)Nc3cccc(C)c3C)ccc21	TDP1 cell CPT 10µM, DT40 TDP1 no CPT 15µM (no result: IL1B secr inh, CtBP-E1A blk, Six1-Eya2 inh)
[N-]=[N+]=N[C@@H](CCN1CC[C@H](NC(=O)OCc2ccccc2)CCC1=O)c1ccccc1	TDP1 cell CPT inconclusive, DT40 TDP1 no CPT inconclusive (no result: TDP1 block)
COc1ccc(CCN2C(=O)COc3ccccc3C2C(=O)Nc2ccc3c(c2)OCCO3)cc1OC (stereo not drawn)	TDP1 cell CPT inconclusive, DT40 TDP1 no CPT 21µM (no result: TDP1 block)
COc1ccc(OC)c(Nc2nc(N)nc(-c3cc4ccccc4o3)n2)c1	TDP1 cell CPT inconclusive, DT40 TDP1 no CPT 18µM
Cc1ccc(Nc2c(-c3ccccc3O)nc3cc(C)ccn23)cc1	TDP1 cell CPT inconclusive, DT40 TDP1 no CPT inconclusive (no result: IL1B secr inh, CtBP-E1A blk, Six1-Eya2 inh)
CCCCn1c(=O)n(CC(=O)Nc2ccc(OC)c(Cl)c2)c(=O)c2c1nc(CO)n2CCC	DT40 TDP1 no CPT inconclusive
CN(C)CCNC(=O)c1ccccc1-c1ccccc1	none
CN(CCO)C(=O)c1ccc(-c2nn(C)c(=O)c3ccccc23)cc1	none
COc1ccc(-c2ccnc(-n3ncc(C(=O)NC(C)(C)CO)c3C3CC3)n2)cc1F	none (no result: IL1B secr inh, CtBP-E1A blk, Six1-Eya2 inh, TDP1 block)
CC(=O)c1c[nH]c(C(=O)Nc2ccc(N3CCCCCC3)cc2)c1	TDP1 cell CPT inconclusive, DT40 TDP1 no CPT inconclusive
CC[C@H](C)[C@H]1O[C@]2(CC[C@@H]1C)C[C@@H]1C[C@@H](C/C=C(\C)[C@H](O[C@@H]3C[C@H](OC)[C@H](O[C@@H]4C[C@H](OC)[C@@H](O)[C@H](C)O4)[C@H](C)O3)[C@@H](C)/C=C/C=C3\CO[C@@H]4[C@H](O)C(C)=C[C@@H](C(=O)O1)[C@]34O)O2	none (no result: IL1B secr inh, CtBP-E1A blk, TDP1 cell CPT, Six1-Eya2 inh, DT40 TDP1 no CPT)
CC/C(=C\c1ccc(N(C)C)cc1)c1ccncc1	IL1B secr inh -64, CtBP-E1A blk inconclusive, TDP1 cell CPT 23µM, Six1-Eya2 inh inconclusive, DT40 TDP1 no CPT inconclusive (no result: TDP1 block)
COc1ccc(NC2=C(c3ccc(OC)cc3)C(=O)c3ccccc32)cc1	CtBP-E1A blk inconclusive, TDP1 cell CPT 3.66µM, DT40 TDP1 no CPT inconclusive
O=C(/C=C/c1ccc(S(=O)(=O)N2CCOCC2)cc1)N1CCN(c2ccccc2)CC1	TDP1 cell CPT 12µM, DT40 TDP1 no CPT 1µM (no result: CtBP-E1A blk)
CC(NS(=O)(=O)c1ccc(OCC(=O)N2CCOCC2)cc1)c1ccccc1 (stereo not drawn)	none
COc1ccccc1CN1CCC(n2nccc2NC(=O)CCCc2ccccc2)CC1	IL1B secr inh inconclusive, TDP1 cell CPT 15µM, DT40 TDP1 no CPT inconclusive
COc1ccc(Br)cc1C1CC(=O)N2CN(Cc3ccccc3)CSC2=C1C#N (stereo not drawn)	none
Cc1ccc(Cn2cnc3c(cnn3C(C)(C)C)c2=O)cc1	TDP1 cell CPT 26µM, DT40 TDP1 no CPT 13µM
CC(=O)c1cccc(OCC(=O)N2CCCc3ccccc32)c1	TDP1 cell CPT inconclusive, DT40 TDP1 no CPT 16µM
Cc1ccc(-c2nc(S(=O)(=O)c3ccc(C)cc3)c(N3CCCCC3)o2)cc1	TDP1 cell CPT 6.5µM, DT40 TDP1 no CPT 7.3µM (no result: IL1B secr inh, CtBP-E1A blk, Six1-Eya2 inh)
O=C(NCCCc1nc2ccccc2n1Cc1ccccc1F)c1ccco1	TDP1 cell CPT inconclusive, DT40 TDP1 no CPT inconclusive (no result: IL1B secr inh, CtBP-E1A blk, Six1-Eya2 inh)
CC[C@@H]1CCC[C@@H](O)[C@@H](C)C(=O)O[C@H](C)[C@@H](C)C/C=C(C)/C(OC)=C\C(=O)N(C)C([C@@H](C)CC)C(=O)N(C)[C@@H](C(C)C)C(=O)N(C)[C@@H](COC)C(=O)N2CCC[C@H]2C(=O)N(C)[C@@H](C(C)C)C(=O)N2CCC[C@H]2C(=O)O1 (stereo partly drawn)	TDP1 cell CPT 0.146µM, DT40 TDP1 no CPT 0.206µM (no result: TDP1 block)
O=C(O)Cc1sc(Nc2ccccc2)nc1-c1ccc(Cl)cc1	none
CNC(=S)Nc1ccc(C)c(NC(=S)NC)c1	none
CCOC(=O)c1c(C)oc2c1c(C=NC1CCS(=O)(=O)C1)c(O)c1ccccc12 (stereo not drawn)	TDP1 cell CPT 23.1µM, DT40 TDP1 no CPT 20.6µM

Screens as filed in PubChem BioAssay.
